Measurements published in PubChem BioAssay (NCI).
Compounds without any hit were thinned out: in the full panel of roughly 83,000, 20% have a hit.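 Each cell line was grown in a 96-well plate and treated with one concentration of compound for 48 hours. Values below 10 were considered active.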 Activity calls are given as the source filed them.

Tests used:
Test in all cases: NCI-60 one-dose screen, 48 h (100 = growth as untreated, 0 = no growth, -100 = all killed)
Conditions in all cases: 10 µM unless noted
[1] = test system: HCT-15 colon
[2] = test system: HT29 colon
[3] = test system: SNB-75 CNS
[4] = test system: SNB-19 CNS
[5] = test system: U251 CNS
[6] = test system: PC-3 prostate
[7] = test system: SK-MEL-5 melanoma
[8] = test system: UACC-62 melanoma
[9] = test system: LOX IMVI melanoma
[10] = test system: SK-MEL-28 melanoma

Measured: growth

Cn1cnc([N+](=O)[O-])c1Sc1nc(N)nc2nc[nH]c12
inactive: [1] 50.3% | [2] 47.2% | [3] 31.3% | [4] 101% | [5] 63.6% | [6] 56.2% | [7] 79.3% | [10] 84.4%
active: [8] 7.35% | [9] 6.74%

COc1cc(C2CC(c3ccc(C)cc3)=NN2C=O)ccc1OCCN(C)C (stereo not given)
inactive: [1] 76% | [2] 84.2% | [3] 62.2% | [4] 92.5% | [5] 92.2% | [6] 79% | [7] 90.2% | [8] 100% | [9] 89.8% | [10] 107%

CCSc1nc(-c2cccs2)n2nc(-c3ccco3)cc2n1
inactive: [1] 78% | [2] 88.8% | [3] 84.2% | [4] 109% | [5] 91.4% | [6] 99% | [7] 86.5% | [8] 85.2% | [9] 92% | [10] 113%

NS(=O)(=O)c1ccc(-n2nc(-c3ccc(Br)cc3)ccc2=O)cc1
inactive: [1] 43% [100 µM] | [2] 63.9% [100 µM] | [4] 36.5% [100 µM] | [5] 11.2% [100 µM] | [6] 78.2% [100 µM] | [7] 65.1% [100 µM] | [8] 53.6% [100 µM] | [9] 68.1% [100 µM] | [10] 80.9% [100 µM]
active: [3] 8.35% [100 µM]

N#Cc1ccccc1C#Cc1ccccc1C#Cc1ccc(OCCCCCCOc2ccc(C#Cc3ccccc3C#Cc3ccccc3C#N)cc2)cc1
inactive: [1] 123% | [2] 111% | [3] 106% | [4] 108% | [5] 106% | [6] 99.5% | [7] 73.8% | [8] 83.3% | [9] 98.4% | [10] 113%

N[C@H](CS)C(=O)O
inactive: [1] 96.6% | [2] 95.9% | [3] 84.2% | [4] 96.1% | [5] 105% | [6] 94.1% | [7] 105% | [8] 99.9% | [9] 100% | [10] 125%

COc1cnc2c(c1)C(=O)c1c-2n(CCCN2CCNCC2)c(=O)c2cc(F)ccc12
active: [1] 2.48% | [2] -42.1% | [3] -7.98% | [5] 2.03% | [7] -88.5% | [8] -0.448% | [9] -86.8% | [10] -60.5%
inactive: [4] 18.3% | [6] 22.8%

CCN(Cc1cccc(S(=O)(=O)[O-])c1)c1ccc(C(=C2C=CC(=[N+](CC)Cc3cccc(S(=O)(=O)O)c3)C=C2)c2ccccc2S(=O)(=O)O)cc1
inactive: [1] 103% | [2] 103% | [3] 87.9% | [4] 106% | [5] 99.2% | [6] 93.7% | [7] 97.4% | [8] 101% | [9] 96% | [10] 109%

CCOC(CNCc1cc(C)c2[nH]c3ccccc3c2c1C)OCC
inactive: [1] 80.7% | [2] 53.1% | [3] 73.6% | [4] 78.6% | [5] 83.2% | [6] 58.6% | [7] 79.8% | [8] 77.9% | [9] 77.2% | [10] 97.3%

COc1cc(/C=C/C(=O)c2c(C)n([O-])c3ccccc3[n+]2=O)cc(OC)c1OC
inactive: [1] 30% | [2] 65.4% | [3] 81% | [4] 50.8% | [5] 47.7% | [6] 25.5% | [7] 21.3% | [8] 54.7% | [9] 50.9% | [10] 79%

BrC1CC(Br)c2c1c1c(c3c2C(Br)CC3Br)C(Br)CC1Br (stereo not given)
inactive: [1] 97.6% | [2] 86.7% | [3] 68.6% | [4] 98.7% | [5] 88.7% | [6] 81.5% | [7] 99.8% | [8] 82.4% | [9] 73.7% | [10] 119%

Cc1onc(-c2ccccc2Cl)c1C(=O)N[C@@H]1C(=O)N2[C@@H]1SC(C)(C)[C@@H]2C(=O)O
inactive: [1] 106% | [2] 105% | [3] 103% | [4] 105% | [5] 98.4% | [6] 98.3% | [7] 101% | [8] 99.5% | [9] 99.9% | [10] 117%

CCCCN=C(N)c1ccc(OCCSCCOc2ccc(C(N)=NCCCC)cc2)cc1
inactive: [1] 90.5% | [2] 44% | [3] 65.7% | [4] 36.7% | [5] 34.5% | [6] 44.4% | [7] 22.6% | [8] 58.3% | [9] 58.1% | [10] 69.6%

COc1ccc(C(=O)COc2cccc(/C=C3\CSc4ccc(Cl)cc4C3=O)c2)cc1
inactive: [1] 70.4% | [2] 72.2% | [3] 99.3% | [4] 91.3% | [5] 71.1% | [6] 61.9% | [7] 67.2% | [8] 71.8% | [9] 33.1% | [10] 114%

CC12CCC3C(=CCc4cc(O)ccc43)C1CCC2=O (stereo not given)
inactive: [1] 96.1% | [2] 94.5% | [3] 104% | [4] 103% | [5] 98.7% | [6] 88.9% | [7] 97.5% | [8] 88.9% | [9] 102% | [10] 103%

COc1ccc2c(=O)c(OC)c(-c3cc(OC)c(OC)c(OC)c3)oc2c1
inactive: [1] 101% | [2] 98.2% | [3] 79.5% | [4] 92.5% | [5] 96.1% | [6] 67.7% | [7] 75.4% | [8] 70.5% | [9] 82.7% | [10] 97.4%

COc1ccc(-c2ccc(O)c(C(=O)/C=C/c3cc(OC)c(OC)c(OC)c3)c2)cc1
inactive: [1] 76.6% | [2] 75% | [3] 96.9% | [4] 99.4% | [5] 78% | [6] 61.8% | [7] 71.7% | [8] 67.1% | [9] 62.5% | [10] 104%

CCC(=O)Nc1cc2c(cc1Cl)-c1ccccc1C2
inactive: [1] 94.9% | [2] 114% | [3] 83.1% | [4] 101% | [5] 96.4% | [6] 80.5% | [7] 93.5% | [8] 84.8% | [9] 88.2% | [10] 122%

COCCOCCOCCOCCOc1ccc2c(c1)C(=O)c1nc3ncccc3c(=O)n1-2
active: [1] -95.6% | [2] -39.3% | [3] -61.1% | [4] -87% | [5] -63.6% | [6] -8.58% | [7] -100% | [8] -97.2% | [9] -87.7% | [10] -75.3%

Cc1sc2nc(NCCc3cccs3)[nH]c(=O)c2c1C
inactive: [1] 59.6% | [2] 85.1% | [3] 90.1% | [4] 90.2% | [5] 75.8% | [6] 71.9% | [7] 90.8% | [8] 63.1% | [9] 88.7% | [10] 100%

O=C1N=C(N2CCOCC2)S/C1=C\c1cn(-c2ccccc2)nc1-c1ccccc1
active: [3] -30.2%
inactive: [1] 89.4% | [2] 80.5% | [4] 72.1% | [5] 66.1% | [6] 90.4% | [7] 66.4% | [8] 77.8% | [9] 76% | [10] 72%

Cc1[nH]cnc1/C=C1\SC(N2CCCCC2)=NC1=O
inactive: [1] 107% | [2] 108% | [3] 111% | [4] 102% | [5] 108% | [6] 106% | [7] 103% | [8] 100% | [9] 97.7% | [10] 119%

Nc1nc(SCc2cccnc2)c2ncn(C3OC(CO)C(O)C3O)c2n1 (stereo not given)
inactive: [1] 102% | [2] 106% | [3] 101% | [4] 98.7% | [5] 98.3% | [6] 89.4% | [7] 99.5% | [8] 84.8% | [9] 102% | [10] 111%

CCCCCCCCCCOC(C)=O
inactive: [1] 107% | [2] 106% | [3] 80.7% | [4] 108% | [5] 108% | [6] 93.4% | [7] 107% | [8] 103% | [9] 108% | [10] 110%

Clc1ccc(C2=NN(c3ccc(Cl)cc3)C(c3cccc(Nc4ccnc5cc(Cl)ccc45)c3)C2)cc1 (stereo not given)
inactive: [1] 85.2% | [2] 77.9% | [3] 77.3% | [4] 82.3% | [5] 76.8% | [6] 65.7% | [7] 92.8% | [8] 88.3% | [9] 85.1% | [10] 104%

CCCc1n(Cc2ccc3ccccc3c2)cc[n+]1Cc1ccc2ccccc2c1
inactive: [1] 53.8%
active: [2] -22.5% | [3] -13.9% | [4] -7.08% | [5] 0.776% | [6] -2.89% | [7] -98.1% | [8] -67.2% | [9] -84.3% | [10] -40.3%
